Source: PubChem BioAssay (NCATS)
Where “and” joins values, the source holds several entries; their conditions need not be identical. Identical values can stand only once. Inconclusive results are not listed. Entries that show only a call come without a potency. More than one record can exist for a structure, and the calls need not agree. Calls of active or inactive are those of the source. Calls come from the whole dose curve; as a rule, active = well fitted curve in the direction sought with a large enough effect; inconclusive = small, poorly fitted or top-dose-only effect, or another doubt; inactive = no such curve, though single readings can be large; an effect the other way counts as inactive or inconclusive.

Experiments:
[1] = Primary qHTS for inhibitors of nuclear receptor binding SET domain protein 2 (NSD2) in an isogenic RCH-ACV NSD2 p.E1099K mutant (9B) (AID 1645876); note: nearly all actives have a fitted effect of over 70% in size; note: potency is the fitted concentration of half-maximal effect
[2] = Primary qHTS for inhibitors of nuclear receptor binding SET domain protein 2 (NSD2) in an RCH-ACV wild type WT cells (2C) (AID 1645877); note: nearly all actives have a fitted effect of over 70% in size; note: potency is the fitted concentration of half-maximal effect
[3] = target: Rap guanine nucleotide exchange factor 3 (Homo sapiens) (UniProt O95398); assay: Confirmatory qHTS for antagonist of cAMP-regulated guanine nucleotide exchange factor 3 (EPAC1) (AID 1645880); note: nearly all actives have a fitted effect of over 55% in size
How it was run: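 Nucleotide exchange uses 100 nM EPAC1, 250 nM RAP1B-BODIPY-GDP and 50 uM GDP, with compounds in a concentration-titration series. After 5 min at room temperature, fluorescence (480 nm ex/540 nm em) is read every 5 min for 30 min. Data are normalized to control ATA and DMSO.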

[4] = target: Rap guanine nucleotide exchange factor 3 (Homo sapiens) (UniProt O95398); assay: Confirmatory qHTS for agonist of cAMP-regulated guanine nucleotide exchange factor 3 (EPAC1) (AID 1645881);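 note: EPAC1 catalysed release of BODIPY-GDP from Rap1B seen as fluorescence loss; nearly all actives have a fitted effect of over 75% in size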
[5] = target: Rap guanine nucleotide exchange factor 4 (Homo sapiens) (UniProt Q8WZA2); assay: Confirmatory qHTS for agonist of cAMP-regulated guanine nucleotide exchange factor 4 (EPAC2) (AID 1645884);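 note: nucleotide exchange releases bodipy-GDP from Rap1 and this lowers its fluorescence; nearly all actives have a fitted effect of over 65% in size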
[6] = target: Catechol O-methyltransferase (Homo sapiens) (UniProt P21964); assay: Confirmatory Screen for Target Class Profiling of Small Molecule Inhibitors of Methyltransferases (AID 1745852); conditions: MTase-Glo luminescence, SAH detection, recombinant enzyme; measured here: COMT max response; stronger effect = lower value
[7] = target: Guanidinoacetate N-methyltransferase (Homo sapiens) (UniProt Q14353); assay: as above; conditions: MTase-Glo luminescence, SAH detection, recombinant enzyme; activity change, negative = inhibition: at 57.3 µM (top of the series) unless noted
[8] = target: Nicotinamide N-methyltransferase (Homo sapiens) (UniProt P40261); assay: as above; conditions: MTase-Glo luminescence, SAH detection, recombinant enzyme; measured here: NNMT max response; stronger effect = lower value
Sequence of Nicotinamide N-methyltransferase (Homo sapiens) (P40261 whole entry, looked up): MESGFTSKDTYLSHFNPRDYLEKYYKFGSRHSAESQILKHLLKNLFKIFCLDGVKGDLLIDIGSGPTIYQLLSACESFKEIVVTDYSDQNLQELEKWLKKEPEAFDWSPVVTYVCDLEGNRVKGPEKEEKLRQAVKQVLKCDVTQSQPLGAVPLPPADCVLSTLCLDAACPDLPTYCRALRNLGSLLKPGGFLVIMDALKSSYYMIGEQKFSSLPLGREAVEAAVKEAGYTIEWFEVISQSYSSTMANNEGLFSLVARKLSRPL

Sequence of Rap guanine nucleotide exchange factor 3 (Homo sapiens) (O95398 whole entry, looked up): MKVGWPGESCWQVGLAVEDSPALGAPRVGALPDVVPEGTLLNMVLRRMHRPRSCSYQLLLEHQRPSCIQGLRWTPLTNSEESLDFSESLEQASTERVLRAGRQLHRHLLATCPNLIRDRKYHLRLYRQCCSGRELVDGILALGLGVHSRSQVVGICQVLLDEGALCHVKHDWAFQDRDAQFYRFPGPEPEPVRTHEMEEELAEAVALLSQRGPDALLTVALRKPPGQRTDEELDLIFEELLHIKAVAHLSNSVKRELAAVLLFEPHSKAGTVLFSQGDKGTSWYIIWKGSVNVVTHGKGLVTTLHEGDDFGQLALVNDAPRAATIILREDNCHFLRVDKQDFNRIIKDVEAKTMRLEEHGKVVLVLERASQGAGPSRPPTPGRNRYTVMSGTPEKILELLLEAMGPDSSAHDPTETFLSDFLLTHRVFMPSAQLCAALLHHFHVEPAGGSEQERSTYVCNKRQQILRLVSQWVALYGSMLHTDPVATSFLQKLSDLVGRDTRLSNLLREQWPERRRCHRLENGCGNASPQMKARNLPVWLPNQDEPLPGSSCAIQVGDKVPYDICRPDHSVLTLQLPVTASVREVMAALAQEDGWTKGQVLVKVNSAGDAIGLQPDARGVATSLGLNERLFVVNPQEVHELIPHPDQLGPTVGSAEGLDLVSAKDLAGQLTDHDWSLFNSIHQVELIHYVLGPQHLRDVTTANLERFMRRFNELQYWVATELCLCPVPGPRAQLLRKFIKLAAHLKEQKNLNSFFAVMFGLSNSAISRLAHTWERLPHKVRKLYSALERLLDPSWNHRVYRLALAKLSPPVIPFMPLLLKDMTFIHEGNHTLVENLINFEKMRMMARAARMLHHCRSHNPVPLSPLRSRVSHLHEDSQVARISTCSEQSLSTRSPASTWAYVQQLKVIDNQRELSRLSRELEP
Sequence of Catechol O-methyltransferase (Homo sapiens) (P21964 whole entry, looked up): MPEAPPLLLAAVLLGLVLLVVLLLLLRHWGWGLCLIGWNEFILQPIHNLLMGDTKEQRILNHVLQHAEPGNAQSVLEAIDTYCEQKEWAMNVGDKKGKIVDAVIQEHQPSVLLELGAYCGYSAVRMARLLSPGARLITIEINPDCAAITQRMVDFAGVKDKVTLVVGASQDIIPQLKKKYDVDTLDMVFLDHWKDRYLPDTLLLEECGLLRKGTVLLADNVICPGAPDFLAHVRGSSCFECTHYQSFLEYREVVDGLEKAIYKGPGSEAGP
Sequence of Rap guanine nucleotide exchange factor 4 (Homo sapiens) (Q8WZA2 whole entry, looked up): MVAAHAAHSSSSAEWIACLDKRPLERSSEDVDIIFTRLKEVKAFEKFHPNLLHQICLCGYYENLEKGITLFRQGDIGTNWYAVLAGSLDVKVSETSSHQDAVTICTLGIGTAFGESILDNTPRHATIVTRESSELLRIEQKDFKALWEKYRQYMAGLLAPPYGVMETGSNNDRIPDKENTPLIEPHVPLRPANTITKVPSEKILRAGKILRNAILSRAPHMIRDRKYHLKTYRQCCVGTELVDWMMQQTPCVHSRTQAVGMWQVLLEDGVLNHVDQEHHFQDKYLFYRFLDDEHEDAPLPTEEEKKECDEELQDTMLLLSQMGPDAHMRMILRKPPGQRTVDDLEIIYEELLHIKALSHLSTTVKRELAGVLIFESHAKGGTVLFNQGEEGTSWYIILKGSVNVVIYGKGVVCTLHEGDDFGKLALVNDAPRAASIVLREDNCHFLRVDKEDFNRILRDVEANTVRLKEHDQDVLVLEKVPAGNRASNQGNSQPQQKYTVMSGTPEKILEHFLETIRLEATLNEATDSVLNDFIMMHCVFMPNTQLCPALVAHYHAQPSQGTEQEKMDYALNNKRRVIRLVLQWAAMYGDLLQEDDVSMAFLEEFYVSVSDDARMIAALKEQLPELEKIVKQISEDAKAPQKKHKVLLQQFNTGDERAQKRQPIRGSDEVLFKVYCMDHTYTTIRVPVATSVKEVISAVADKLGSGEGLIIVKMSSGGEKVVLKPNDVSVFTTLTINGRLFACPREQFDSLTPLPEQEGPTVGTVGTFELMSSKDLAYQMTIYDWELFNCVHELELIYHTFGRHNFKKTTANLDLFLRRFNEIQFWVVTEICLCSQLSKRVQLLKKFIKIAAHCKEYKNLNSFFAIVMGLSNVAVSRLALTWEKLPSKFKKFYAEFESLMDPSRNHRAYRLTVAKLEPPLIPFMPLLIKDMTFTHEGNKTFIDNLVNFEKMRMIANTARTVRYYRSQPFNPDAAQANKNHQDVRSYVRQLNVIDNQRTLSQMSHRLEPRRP

Oc1cccc(-c2nc(N3CCOCC3)c3oc4ncccc4c3n2)c1
Potency [1]: 0.118 µM (active)
Potency [2]: 0.166 µM (active)

CC(C)c1onc(-c2c(Cl)cccc2Cl)c1COc1ccc(/C=C/c2cccc(C(=O)O)c2)c(Cl)c1
Potency [1]: inactive
Potency [2]: inactive

CNC(=O)c1ccc(N2C(=S)N(c3ccc(C#N)c(C(F)(F)F)c3)C(=O)C2(C)C)cc1F
Potency [1]: inactive
Potency [2]: inactive

CCn1cc(C(=O)O)c(=O)c2cc(F)c(N3CCNC(C)C3)c(F)c21 (stereo not given)
Potency [1]: inactive
Potency [2]: inactive

O=C1[C@H](Cc2ccc(O)cc2)N2C(=O)CCN(C(=O)NCc3ccccc3)[C@H]2CN1Cc1cccc2ccccc12
Potency [1]: 3.72 µM (active)
Potency [2]: 3.72 µM (active)

COc1cc(Oc2ccnc3cc(OC)c(OC)cc23)ccc1NC(=O)NC(C)c1nccs1 (stereo not given)
Potency [1]: inactive and 13.2 µM (active)
Potency [2]: inactive and 8.33 µM (active)

N#CC[C@H](C1CCCC1)n1cc(-c2ncnc3[nH]ccc23)cn1
Potency [1]: 16.3 µM (active) and 9.34 µM (active)
Potency [2]: 18.3 µM (active) and 9.34 µM (active)

CN([C@@H](Cc1ccc(OS(=O)(=O)c2cccc3cnccc23)cc1)C(=O)N1CCN(c2ccccc2)CC1)S(=O)(=O)c1cccc2cnccc12
activity change, negative = viability loss [1]: 7.52% [at 4.96 µM] (inactive)
activity change, negative = cell killing [2]: 9.55% [at 4.96 µM] (inactive)

Nc1nc2[nH]cc(CCc3ccc(C(=O)N[C@@H](CCC(=O)O)C(=O)O)cc3)c2c(=O)[nH]1
Potency [1]: 0.296 µM (active)
Potency [2]: 0.296 µM (active)

COc1ccc(-c2c(-c3ccc(O)cc3O)n[nH]c2C)cc1
Potency [1]: inactive
Potency [2]: inactive

CCOc1cc(N2CCC(O)CC2)ccc1Nc1ncc2c(n1)N(C)c1ccccc1C(=O)N2C
Potency [1]: 2.35 µM (active)
Potency [2]: 2.63 µM (active)

CC(C)C[C@H](NC(=O)[C@@H](O)[C@H](N)Cc1ccccc1)C(=O)O
Potency [1]: inactive
Potency [2]: inactive

COc1c(Cl)cc2c([nH]c3cnccc32)c1NC(=O)c1cccnc1C
Potency [1]: 9.34 µM (active)
Potency [2]: 9.34 µM (active)

CCCc1nn(C)c2c(=O)[nH]c(-c3cc(S(=O)(=O)N4CCN(C)CC4)ccc3OCC)nc12
Potency [1]: inactive
Potency [2]: 10.6 µM (active) and inactive

Cc1cn[nH]c1
Potency [1]: inactive
Potency [2]: inactive

Cc1ccc(NC(=O)c2cccc(C(C)(C)C#N)c2)cc1Nc1ccc2ncn(C)c(=O)c2c1
Potency [1]: 10.5 µM (active)
Potency [2]: 13.2 µM (active)

N=c1nc(N2CCCCC2)cc(N)n1O
Potency [1]: inactive
Potency [2]: inactive

O=C(O)[C@@H](c1ccc(OCc2ccc3ccccc3n2)cc1)C1CCCC1
Potency [1]: inactive
Potency [2]: inactive

Cc1cccc(-c2[nH]c(C(C)(C)C)nc2-c2ccc3nccnc3c2)n1
Potency [1]: 13.2 µM (active) and 5.8 µM (active)
Potency [2]: 11.8 µM (active) and 6.51 µM (active)

COc1ccc(-c2ccc3c(N4CCOCC4)nc(N4C[C@@H](C)O[C@@H](C)C4)nc3n2)cc1CO
Potency [1]: 0.662 µM (active)
Potency [2]: inactive

CCCc1nc2c(C)cc(-c3nc4ccccc4n3C)cc2n1Cc1ccc(-c2ccccc2C(=O)O)cc1
Potency [1]: inactive
Potency [2]: inactive

CNC[C@H](O)c1cccc(O)c1
Potency [1]: inactive
Potency [2]: inactive

COc1ccccc1-c1cccc(-c2c(O)c3cc(C#N)c(Cl)cc3[nH]c2=O)c1
Potency [1]: inactive
Potency [2]: inactive

CCn1c(-c2nonc2N)nc2c(C#CC(C)(C)O)ncc(OC[C@H]3CCCNC3)c21
Potency [1]: 1.32 µM (active)
Potency [2]: 1.18 µM (active)

N[C@@H]1CONC1=O
Potency [1]: inactive
Potency [2]: inactive

Cc1ccnc(NS(=O)(=O)c2ccc(NC(=O)Nc3ccc(S(=O)(=O)Nc4nccc(C)n4)cc3)cc2)n1
Potency [1]: inactive
Potency [2]: inactive

O=C(Nc1nc2ccccc2n1CCN1CCOCC1)c1cccc([N+](=O)[O-])c1
Potency [1]: inactive
Potency [2]: inactive

CNC(=O)c1ccccc1Sc1ccc2c(/C=C/c3ccccn3)n[nH]c2c1
Potency [1]: 750 nM (active) and 916 nM (active) and 4.17 µM (active)
Potency [2]: 531 nM (active) and 1.03 µM (active) and 833 nM (active)

Cc1ccc(-n2nc(C(C)(C)C)cc2NC(=O)Nc2ccc(OCCN3CCOCC3)c3ccccc23)cc1
Potency [1]: 23.7 µM (active) and inactive
Potency [2]: 21.1 µM (active)

NC(=O)c1cnccn1
Potency [1]: inactive
Potency [2]: inactive

Nc1nc2ccc(OC(F)(F)F)cc2s1
Potency [1]: 23.5 µM (active)
Potency [3]: inactive
outcome [4]: inactive
outcome [5]: inactive

CNCc1ccc(-c2[nH]c3cc(F)cc4c3c2CCNC4=O)cc1
Potency [1]: 16.3 µM (active) and 11.8 µM (active)
activity [6]: -6.4%
activity change, negative = inhibition [7]: -1.39%
activity [8]: -24.3%

CC(C)(N)C(=O)N[C@H](COCc1ccccc1)C(=O)N1CCC2(CC1)CN(S(C)(=O)=O)c1ccccc12
Potency [1]: 16.3 µM (active) and 26.3 µM (active)
Potency [2]: 14.5 µM (active) and 14.8 µM (active)
